In publication PMC4336329 (PLoS ONE, 2015):
Among all 310,000 compounds or so, about 2,200 (0.71%) showed an effect of 50% or more. The effect is printed as a negative number. The entries come from a sample that favours strong results as a whole.

target: human ether-à-go-go-related gene (hERG) potassium channel (human, UniProt Q12809); assay: primary screen, population patch clamp on CHO cells stably expressing hERG; higher = less effect of the substance
Description: Briefly, Chinese hamster ovary (CHO) cells stably expressing the hERG channel were dislodged from tissue culture flasks and dispensed into PPC plates. […] During the recording, background leak currents were estimated by a 100 ms step to -80 mV from an initial holding potential of -70 mV and subtracted from the subsequent current measurement. The campaign was conducted in two phases using slight differences in recording protocol. In the first phase, the initial voltage pulse used a 100 ms step to -30 mV from a holding potential of -70 mV, a 2 s conditioning step to +25 mV, and a 2 s test step to -30 mV. During the second phase of the screen, the potential during the conditioning step was raised to +45 mV. In both phases of the campaign, a secondary voltage pulse was applied using the same parameters as the second phase initial pulse. The initial and secondary pulses were applied in the absence of compound, and upon application of 1 μM and 10 μM test concentrations. Small molecule effects on hERG current density were quantified by […].

Chain of human ether-à-go-go-related gene (hERG) potassium channel (Q12809 whole entry, looked up): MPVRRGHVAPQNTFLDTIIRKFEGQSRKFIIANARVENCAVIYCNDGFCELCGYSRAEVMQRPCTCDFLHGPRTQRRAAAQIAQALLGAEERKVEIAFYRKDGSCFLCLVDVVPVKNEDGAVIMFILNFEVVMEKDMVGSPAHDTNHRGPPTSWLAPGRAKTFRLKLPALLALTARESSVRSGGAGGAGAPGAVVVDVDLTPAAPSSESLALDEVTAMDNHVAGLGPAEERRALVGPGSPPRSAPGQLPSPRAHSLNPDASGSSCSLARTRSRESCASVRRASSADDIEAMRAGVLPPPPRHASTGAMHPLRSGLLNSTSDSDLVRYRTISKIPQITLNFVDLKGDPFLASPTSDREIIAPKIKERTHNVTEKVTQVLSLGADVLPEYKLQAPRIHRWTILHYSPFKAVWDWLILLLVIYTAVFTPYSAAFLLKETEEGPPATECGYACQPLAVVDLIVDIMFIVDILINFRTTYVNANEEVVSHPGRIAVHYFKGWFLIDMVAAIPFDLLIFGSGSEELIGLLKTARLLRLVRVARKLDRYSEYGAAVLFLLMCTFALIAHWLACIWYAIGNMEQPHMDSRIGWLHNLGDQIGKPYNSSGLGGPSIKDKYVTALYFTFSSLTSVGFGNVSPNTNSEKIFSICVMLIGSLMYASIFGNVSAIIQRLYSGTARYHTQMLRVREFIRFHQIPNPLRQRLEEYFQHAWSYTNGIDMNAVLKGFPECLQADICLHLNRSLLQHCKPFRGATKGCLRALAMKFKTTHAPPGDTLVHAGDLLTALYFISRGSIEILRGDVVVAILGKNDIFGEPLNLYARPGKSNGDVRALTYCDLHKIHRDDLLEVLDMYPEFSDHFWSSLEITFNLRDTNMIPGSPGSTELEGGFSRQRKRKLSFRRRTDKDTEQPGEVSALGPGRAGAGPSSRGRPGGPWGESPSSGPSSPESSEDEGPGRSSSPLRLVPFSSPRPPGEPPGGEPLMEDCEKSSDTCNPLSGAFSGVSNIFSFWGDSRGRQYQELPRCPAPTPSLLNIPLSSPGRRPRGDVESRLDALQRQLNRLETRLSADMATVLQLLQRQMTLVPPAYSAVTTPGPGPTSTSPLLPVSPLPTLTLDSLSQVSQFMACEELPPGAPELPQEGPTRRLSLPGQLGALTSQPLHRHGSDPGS

Going from `Cc1ccc(Nc2nc(N)nc(CN3CCN(Cc4ccc5c(c4)OCO5)CC3)n2)cc1` to `Cc1cccc(Nc2nc(N)nc(CN3CCN(Cc4ccc5c(c4)OCO5)CC3)n2)c1`, the “hERG current change (%, negative = inhibition) at 1uM” value falls from -53.4% to -74.3%.

First: Cc1ccc(Nc2nc(N)nc(CN3CCN(C)CC3)n2)cc1
Second: Cc1cccc(Nc2nc(N)nc(CN3CCN(C)CC3)n2)c1
The “hERG current change (%, negative = inhibition) at 1uM” value of the first is higher: 4.62% for the first, -5.33% for the second.

Compared with `Cc1cccc(Nc2nc(N)nc(CN3CCN(c4ccccc4)CC3)n2)c1`, `Nc1nc(CN2CCN(c3ccccc3F)CC2)nc(Nc2ccccc2)n1` is higher in “hERG current change (%, negative = inhibition) at 1uM” value: -7.51% for the first, 0.21% for the second.

First: Nc1nc(CN2CCN(Cc3ccc4c(c3)OCO4)CC2)nc(Nc2ccccc2)n1
Second: Cc1ccccc1Nc1nc(N)nc(CN2CCN(Cc3ccc4c(c3)OCO4)CC2)n1
The “hERG current change (%, negative = inhibition) at 1uM” value of the first is lower: -77.4% for the first, -45.4% for the second.

First: Nc1nc(CN2CCN(Cc3ccccc3)CC2)nc(Nc2ccc3c(c2)OCCO3)n1
Second: Nc1nc(CN2CCN(c3ccccc3F)CC2)nc(Nc2ccc3c(c2)OCCO3)n1
The “hERG current change (%, negative = inhibition) at 1uM” value of the first is lower: -52.3% for the first, -38% for the second.

First: CN1CCN(Cc2nc(N)nc(Nc3ccc4c(c3)OCCO4)n2)CC1
Second: Cc1ccc(Nc2nc(N)nc(CN3CCN(Cc4ccc5c(c4)OCO5)CC3)n2)cc1Cl
The “hERG current change (%, negative = inhibition) at 1uM” value of the first is higher: 3.07% for the first, -34.6% for the second.

Going from `CC(C)(O)C#Cc1ccc(C(=O)NCc2ccccc2)s1` to `O=C(NCc1ccccc1)/C(=C\c1ccccc1)NC(=O)c1ccco1`, the “hERG current change (%, negative = inhibition) at 1uM” value rises from -2.9% to 11.9%.

Compared with `CCc1nn(CC(=O)NCCCN(C)C2CCCCC2)c(=O)c2cc3occc3n12`, `COc1ccc(CCNC(=O)C(C)n2nc(C)n3c(cc4occc43)c2=O)cc1OC` (stereo not shown) is higher in “hERG current change (%, negative = inhibition) at 1uM” value: 2.42% for the first, 12.2% for the second.

Going from `CN1CCN(c2nc(Nc3ccc(F)cc3)nc(Nc3ccc(F)cc3)n2)CC1` to `O=C(CN1CCC(O)(c2ccc(F)cc2)CC1)NCc1ccc(F)cc1`, the “hERG current change (%, negative = inhibition) at 1uM” value rises from -0.878% to -0.396%.

Compared with `COc1ccc(CNC(=S)Nc2ccc(-c3ccccc3)cc2)cc1`, `NC(=O)c1ccc(NC(=O)c2cccc(Oc3ccccc3)c2)cc1` is higher in “hERG current change (%, negative = inhibition) at 1uM” value: 6.99% for the first, 12.5% for the second.

First: COCCn1c(C)cc(C(=O)CSc2nncn2-c2ccccc2)c1C
Second: COc1ccc(C(=O)CSc2nnc(-c3cc4ccccc4cc3O)n2Cc2ccco2)cc1
The “hERG current change (%, negative = inhibition) at 1uM” value of the first is higher: 8.85% for the first, -16.2% for the second.

Going from `COc1ccc(OCCN2CCOCC2)cc1` to `C=CCc1ccccc1OCC(O)CN1CCN(c2ccc(OC)cc2)CC1.Cl` (stereo not shown), the “hERG current change (%, negative = inhibition) at 1uM” value falls from 20.7% to -27.3%.

First: CN(C)S(=O)(=O)N1CCC(Oc2cccc(C(=O)N3CCSCC3)c2)CC1
Second: O=C(OCC(=O)N1CCCC1=O)c1ccc(F)c(S(=O)(=O)N2CCOCC2)c1
The “hERG current change (%, negative = inhibition) at 1uM” value of the first is higher: 4.68% for the first, -4.67% for the second.

Compared with `S=c1[nH]cnc2scc(-c3ccc(Cl)cc3)c12`, `Cc1[nH]nc(N)c1-c1ccc(Cl)cc1` is lower in “hERG current change (%, negative = inhibition) at 1uM” value: 10.5% for the first, 3.97% for the second.

Compared with `Cc1ccc(Nc2nc(N)nc(CN3CCN(Cc4ccc5c(c4)OCO5)CC3)n2)c(C)c1`, `Cc1ccc(Nc2nc(N)nc(CN3CCCCCC3)n2)c(C)c1` is higher in “hERG current change (%, negative = inhibition) at 1uM” value: -70.5% for the first, -21.7% for the second.

First: COc1ccc(-n2c(C)c3c(OC)cccc(=O)c3c2C)cc1
Second: COc1cccc(CCNC(=O)c2ccc(C#N)cc2)c1
The “hERG current change (%, negative = inhibition) at 1uM” value of the first is lower: 0.316% for the first, 8.19% for the second.

Compared with `O=S(=O)(Nc1nc2ccccc2nc1NCCN1CCOCC1)c1cccc(Cl)c1`, `Cc1ccc(NC(=O)CSCC(=O)Nc2ccc(S(=O)(=O)N3CCOCC3)cc2)cc1` is higher in “hERG current change (%, negative = inhibition) at 1uM” value: 8.11% for the first, 11.4% for the second.

Compared with `O=C(COC(=O)c1ccco1)NCC1CCCO1` (stereo not shown), `O=C(OCC(=O)N(C1CCCCC1)C1CCCCC1)c1ccco1` is higher in “hERG current change (%, negative = inhibition) at 1uM” value: -0.29% for the first, 9.71% for the second.

Going from `COc1cc(CNC23CC4CC(CC(C4)C2)C3)ccc1OCc1ccccc1.Cl` to `COc1cccc(CNC23CC4CC(CC(C4)C2)C3)c1OCc1ccccc1.Cl`, the “hERG current change (%, negative = inhibition) at 1uM” value rises from 1.77% to 3.29%.

First: Cl.c1ccc(COc2ccccc2CNC23CC4CC(CC(C4)C2)C3)cc1
Second: C=CCc1ccccc1OCC(O)CN1CCN(c2ccccc2F)CC1.Cl (stereo not shown)
The “hERG current change (%, negative = inhibition) at 1uM” value of the first is lower: -73.8% for the first, -0.42% for the second.

Compared with `Cc1cccc(-c2ccc(NC(=O)C3CCN(CC4CC4)CC3)cc2)c1`, `Cc1cc(NCc2ccco2)nc(N2CCC(C(=O)NC3CCCCC3)CC2)n1` is lower in “hERG current change (%, negative = inhibition) at 1uM” value: -5.16% for the first, -63.6% for the second.

Compared with `Cc1cccn2c(=O)c3cc(C(=O)NCC4CCCO4)c(=N)n(C4CCCCC4)c3nc12` (stereo not shown), `Cc1cccn2c(=O)c3cc(C(=O)NCC4CCCO4)c(=N)n(C4CCCC4)c3nc12` (stereo not shown) is higher in “hERG current change (%, negative = inhibition) at 1uM” value: -83.7% for the first, -80.3% for the second.

Compared with `COc1ccc(C2/C=C\CN(C(=O)c3ccc(C)cc3)[C@H](Cc3ccccc3)C(=O)N2Cc2ccc(F)cc2)cc1` (stereo partly shown), `CCOC(=O)c1[nH]c2ccc(OC)cc2c1NC(=O)CCN1CCN(Cc2ccccc2)CC1` is lower in “hERG current change (%, negative = inhibition) at 1uM” value: 11.8% for the first, -36% for the second.

First: O=C(Cn1cnc(S(=O)(=O)N2CCCCC2)c1)Nc1ccc(OC(F)(F)F)cc1
Second: OC1(c2cccc(C(F)(F)F)c2)CCN(CCN2CCCCC2)CC1
The “hERG current change (%, negative = inhibition) at 1uM” value of the first is lower: 11.7% for the first, 16.2% for the second.

First: O=C(Oc1cccc2cccnc12)c1cccc(N2C(=O)C3C4CCC(C4)C3C2=O)c1 (stereo not shown)
Second: O=C1c2ccccc2C(=O)N1CSc1ncccn1
The “hERG current change (%, negative = inhibition) at 1uM” value of the first is higher: 3.55% for the first, 1.65% for the second.

First: OC(CCCN1CCC(O)(c2ccc(Cl)cc2)CC1)c1ccc(F)cc1 (stereo not shown)
Second: O=C(CCCN1CCC(O)(c2ccc(Br)cc2)CC1)c1ccc(F)cc1
The “hERG current change (%, negative = inhibition) at 1uM” value of the first is higher: -72.7% for the first, -75.7% for the second.

Going from `CC(=O)N1CCC(O)(c2cccc(C(F)(F)F)c2)CC1` to `Cl.O=C(CCCN1CCC(O)(c2cccc(C(F)(F)F)c2)CC1)c1ccc(F)cc1`, the “hERG current change (%, negative = inhibition) at 1uM” value falls from 8.78% to -80.9%.

Compared with `OC(CN1CCN(c2ccc(F)cc2)CC1)c1ccc(Cl)cc1` (stereo not shown), `OC1(c2ccc(Cl)cc2)CCN(Cc2cn[nH]c2-c2ccc(F)cc2)CC1` is lower in “hERG current change (%, negative = inhibition) at 1uM” value: 2.87% for the first, -27.2% for the second.

Going from `Cl.O=C(CCN1CCN(c2ccccc2F)CC1)c1ccc(Br)cc1` to `C=CCc1ccccc1OCC(O)CN1CCN(c2ccccc2OC)CC1.Cl` (stereo not shown), the “hERG current change (%, negative = inhibition) at 1uM” value falls from -40% to -52.3%.

Going from `CCOC(=O)C1=C(C)NC(C)=C(C(=O)OCC)C1c1ccc(Br)o1` to `Cc1cc(C)c(NC(=O)CCCSc2nnc(N)s2)c(C)c1`, the “hERG current change (%, negative = inhibition) at 1uM” value falls from 9.3% to -4.26%.

Compared with `COc1cc([N+](=O)[O-])ccc1NC(=S)NCc1ccccn1`, `O=C(NCCO)/C(=C/c1cccc([N+](=O)[O-])c1)NC(=O)c1ccco1` is higher in “hERG current change (%, negative = inhibition) at 1uM” value: 8.38% for the first, 9.43% for the second.

Compared with `S=C(Nc1ccc(Cl)cc1Cl)Nc1ccccc1Oc1ccccc1`, `O=C(NCCc1ccccc1)/C(=C\c1ccccc1)NC(=O)c1ccco1` is lower in “hERG current change (%, negative = inhibition) at 1uM” value: 12.4% for the first, 9.3% for the second.

First: Cc1cc(C)nc(N2CCC(C(=O)NC3CCCCCC3)CC2)n1
Second: Cc1cc(C)nc(N2CCC(C(=O)NCc3ccco3)CC2)n1
The “hERG current change (%, negative = inhibition) at 1uM” value of the first is lower: 0.0346% for the first, 1.22% for the second.

Going from `CC(=O)Oc1ccc(/C=C(\NC(=O)c2ccco2)C(=O)NCc2ccco2)cc1` to `CC(=O)Oc1ccc(/C=C(\NC(=O)c2ccco2)C(=O)NCc2ccccc2)cc1`, the “hERG current change (%, negative = inhibition) at 1uM” value falls from -11% to -58.9%.

Going from `O=C(NCCc1ccccc1)/C(=C\c1cccc([N+](=O)[O-])c1)NC(=O)c1ccco1` to `O=C(NCCc1ccccc1)/C(=C\c1ccc([N+](=O)[O-])cc1)NC(=O)c1ccco1`, the “hERG current change (%, negative = inhibition) at 1uM” value falls from -50.6% to -59%.

Compared with `O=C(NCCc1ccccc1)/C(=C\c1ccc([N+](=O)[O-])cc1)NC(=O)c1ccccc1`, `O=C(NCc1ccccc1)/C(=C/c1ccc([N+](=O)[O-])cc1)NC(=O)c1ccco1` is lower in “hERG current change (%, negative = inhibition) at 1uM” value: 3.17% for the first, -31% for the second.

Going from `O=C(NCc1ccco1)/C(=C/c1ccc([N+](=O)[O-])cc1)NC(=O)c1ccco1` to `O=C(NCc1ccccc1)/C(=C\c1ccc([N+](=O)[O-])cc1)NC(=O)c1ccco1`, the “hERG current change (%, negative = inhibition) at 1uM” value rises from -50.4% to -19.6%.

First: O=C(NCCO)/C(=C\c1cccc([N+](=O)[O-])c1)NC(=O)c1ccco1
Second: O=C(O)CCN1C(=O)c2ccccc2C1=O
The “hERG current change (%, negative = inhibition) at 1uM” value of the first is lower: 8.45% for the first, 19.2% for the second.

Going from `Cc1cc(C)c(S(C)(=O)=O)c(S(=O)c2ccc(Cl)cc2)n1` (stereo not shown) to `CN(C)S(=O)(=O)c1cccc(-c2nnc(SCc3ccc4c(c3)OCCO4)o2)c1`, the “hERG current change (%, negative = inhibition) at 1uM” value falls from 3.19% to -0.0123%.

Going from `NC(=O)CSc1nnc(Cc2csc(Nc3ccc(F)cc3)n2)n1Cc1ccccc1` to `C=CCc1ccc(OCC(O)CN2CCN(Cc3ccccc3)CC2)c(OC)c1.Cl` (stereo not shown), the “hERG current change (%, negative = inhibition) at 1uM” value falls from 11.5% to -10.6%.

First: C=CCc1ccc(OCC(O)CN2CCN(Cc3ccc(Cl)cc3)CC2)c(OC)c1.Cl (stereo not shown)
Second: C=CCc1ccc(OCC(O)CN2CCN(c3ccccc3)CC2)c(OC)c1.Cl (stereo not shown)
The “hERG current change (%, negative = inhibition) at 1uM” value of the first is lower: -55.3% for the first, -33.7% for the second.

First: C=CCc1ccc(OCC(O)CN2CCCCC2)c(OC)c1 (stereo not shown)
Second: C=CCc1ccc(OCC(O)CN2CCC(Cc3ccccc3)CC2)c(OC)c1.Cl (stereo not shown)
The “hERG current change (%, negative = inhibition) at 1uM” value of the first is higher: -16.5% for the first, -75% for the second.

For `C=CCc1ccc(OCC(O)CN2CCN(c3ccccc3OC)CC2)c(OC)c1.Cl` (stereo not shown), the “hERG current change (%, negative = inhibition) at 1uM” value was 8.86%.
